Measured values taken from PubChem BioAssay.
“And” between values parts separate entries of the source, which are not always exact repeats. Equal entries are not always repeated. The source made the active and inactive calls.

How the values were obtained:
[1] = A549 cell viability effects, profiling panel, calcein-AM fluorescence, 48 h, basal (AID 1162); conditions: higher = more signal
[2] = adipocyte viability effects, profiling panel, cell-based, 3T3-L1 adipocytes, calcein-AM fluorescence, 48 h, basal (AID 1163); conditions: 3T3-L1 adipocytes viability, higher = more signal
[3] = HepG2 cell viability effects, profiling panel, calcein-AM fluorescence, 48 h, basal (AID 1164); conditions: higher = more signal
[4] = MM1S cell viability effects, profiling panel, calcein-AM fluorescence, 48 h, basal (AID 1165); conditions: higher = more signal;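 note: viability of MM1S multiple myeloma cells under basal unstimulated conditions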
[5] = basal RPMI8226 viability, no added stimulus, profiling panel, cell-based, calcein-AM fluorescence, 48 h, PK04 Diversity Set (AID 1166); conditions: RPMI8226 myeloma viability, higher = more signal;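 note: cells grown under basal conditions without added stimulus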
[6] = basal HepG2 mitochondrial membrane potential changes, profiling panel, cell-based, JC-1 fluorescence, 24 h, 100 nL compound (AID 1167); conditions: higher = more signal
[7] = basal 3T3-L1 adipocyte mitochondrial potential changes, profiling panel, cell-based, JC-1 fluorescence, 3T3-L1 adipocytes, 24 h, 100 nL compound (AID 1168); conditions: JC-1 mitochondrial fluorescence, higher = more signal, called active from +8 up or from −8 down
[8] = basal RPMI8226 mitochondrial membrane potential changes, profiling panel, cell-based, JC-1 fluorescence, 24 h, 100 nL compound (AID 1169); conditions: RPMI8226 myeloma, JC-1 mitochondrial potential fluorescence, higher = more signal
[9] = basal MM1S mitochondrial membrane potential changes, profiling panel, cell-based, JC-1 fluorescence, 24 h, 100 nL compound (AID 1170); conditions: higher = more signal
[10] = A549 lung cancer cell viability effects, profiling panel, resazurin fluorescence, 24 h, PK04 Diversity Set (AID 1171); conditions: higher = more signal, called active from +8 up or from −8 down
Note: test concentration not given here.

SMILES	z-score [1]	z-score [2]	z-score [3]	z-score [4]	z-score [5]	z-score [6]	z-score [7]	z-score [8]	z-score [9]	z-score [10]
C=CCN(C(=O)C1N(CCCCCCO)C(=O)C2C(C(=O)O)C3C=CC21O3)c1ccc(OC)cc1 (stereo not given)	1.37 and 0.282	0.743 and -0.0063	-0.46 and 0.428	0.315 and -1.1	0.432 and 0.269	0.113 and -0.546	0.74 (inactive) and 0.861 (inactive)	-0.875 and -0.0778	1.02 and 1.2	1.09 (inactive) and 0.416 (inactive)
C[C@@H]1CC[C@H]2C(=O)NC[C@@H](O)CN2[C@H]1c1ccc(Br)cc1	-0.179 and 0.44	-0.856 and 0.491	-0.141 and 0.284	0.211 and -0.52	-0.239 and -0.0289	-0.606 and 0.493	-0.455 (inactive) and 0.104 (inactive)	-0.606 and 0.0684	0.0814 and -0.633	0.153 (inactive) and -0.285 (inactive)
CCCC[C@@H]1CN2[C@H](c3ccc(Br)cc3)[C@@H](C)CC[C@H]2C(=O)O1	1.03 and 0.449	-1.1 and -0.272	0.155 and 0.493	-1.36 and -0.797	0.969 and 0.24	0.134 and -1.42	-0.299 (inactive) and -0.848 (inactive)	-0.187 and -0.361	-1.19 and 1.26	0.301 (inactive) and 1.49 (inactive)
CCCC[C@@H]1CN2[C@@H](CC[C@@H](C)[C@@H]2c2ccc(Br)cc2)C(=O)O1	0.761 and 1.06	-0.857 and -0.567	0.537 and -0.336	-1.1 and 0.516	0.309 and -0.616	-0.48 and 0.127	-0.136 (inactive) and -1.09 (inactive)	0.266 and -0.0989	0.0213 and -0.396	-0.335 (inactive) and -0.178 (inactive)
CCOC(=O)C[C@H]1[C@H](OC(=O)c2ccccc2-c2ccccc2)[C@@H](NC(=O)Cc2ccc(OC)cc2)c2cc(OCCCO)ccc2N1C(=O)Cc1ccc(OC)cc1	0.615 and 0.158	1.92 and 0.0868	-0.0677 and -0.11	0.902 and -0.0317	0.869 and -0.427	3.07 and 0.376	0.491 (inactive) and 0.191 (inactive)	0.846 and -0.309	1.46 and 0.00765	0.615 (inactive) and 0.786 (inactive)
C[C@@H]1CC[C@H]2C(=O)O[C@H](CN=[N+]=[N-])CN2[C@H]1c1ccc(Br)cc1	-2.47 and 0.677	-0.805 and -0.0793	-2.75 and -0.113	-3.4 and -0.0115	-3.07 and 0.163	-2.47 and 0.365	-0.136 (inactive) and 0.265 (inactive)	-0.867 and 0.0245	-1.02 and 0.242	-0.854 (inactive) and 0.459 (inactive)
C=C[C@@H](C)[C@H](O)c1ccc(O)c2ccccc12	-0.529 and -0.709	-0.134 and 0.136	-0.988 and -0.789	-2.66 and -2.63	-0.808 and -0.695	-1.66 and -1.91	-1.42 (inactive) and -0.865 (inactive)	-0.333 and -0.269	-0.52 and 0.331	-0.28 (inactive) and -0.0127 (inactive)
CON(C)C(=O)c1nnc2c3ccccc3n(S(=O)(=O)c3ccc(C)cc3)c2n1	0.318 and 1.25	0.495 and -0.447	-1.33 and -0.298	0.14 and 0.0315	0.496 and -0.588	-1.61 and -1.52	-0.301 (inactive) and -0.0202 (inactive)	0.218 and 0.4	-0.436 and -0.72	0.617 (inactive) and -0.146 (inactive)
C=CCN(Cc1ccccc1)C(=O)C1N(c2ccc(CCO)cc2)C(=O)C2C(C(=O)O)C3C=CC21O3 (stereo not given)	0.14 and -0.777	0.103 and 0.408	-0.0042 and -0.474	0.298 and 1.04	-0.6 and -0.438	0.0701 and -0.213	0.543 (inactive) and 0.024 (inactive)	-0.79 and 0.726	1.09 and 0.0787	-1.06 (inactive) and -0.459 (inactive)
COC(=O)C1=C(C)N(Cc2ccccc2)[C@]23O[C@](C(=O)OC)(C(=O)N2[C@@H]1c1ccccc1)[C@H]1C(=O)N(C)C(=O)[C@H]13	0.395 and 1.67	1.1 and 0.612	0.0623 and -0.164	0.639 and 0.0646	-1.44 and 1.16	0.873 and 0.158	0.107 (inactive) and 1.13 (inactive)	-0.536 and 0.12	0.551 and -0.416	-0.81 (inactive) and 0.0401 (inactive)
C=CCN(CCCCC)C(=O)C1N(c2c(Cl)cccc2CO)C(=O)C2C(C(=O)O)C3C=CC21O3 (stereo not given)	0.91 and 0.677	1.58 and 0.498	-0.841 and -0.469	1 and 0.892	-1.09	-0.828 and -1.37	-0.438 (inactive) and -0.55 (inactive)	0.0653 and 0.469	0.223 and 1.03	-1.5 (inactive) and -1.33 (inactive)
COC(=O)[C@@]1(Cc2ccccc2)[C@H]2c3cc(C(=O)N(C)C)n(C[C@H](O)CO)c3C[C@H]2CN1C(=O)c1ccccc1	-0.876 and -0.976	0.318 and -0.385	-0.76 and -1.07	0.112 and 0.416	-1.95 and 0.383	-1.04 and -0.162	-0.0997 (inactive) and -0.187 (inactive)	-0.194 and -0.294	-0.609 and -0.129	-1.3 (inactive) and -0.848 (inactive)
CC(CO)N1C(=O)[C@@H]2C3C(=O)OCCC=C[C@H]3OC23C=CCN(CCN2CCOCC2)C(=O)[C@@H]13 (stereo not given in full)	-0.438 and -0.439	-0.465 and 0.0431	-1.36 and -0.421	0.19 and 0.248	-0.174 and -0.382	-0.41 and -1.09	-0.189 (inactive) and -0.818 (inactive)	-0.00565 and 0.13	-0.137 and -0.0991	-0.298 (inactive) and 0.141 (inactive)
C=CCN(Cc1ccccc1)C(=O)C1N(C(C)(C)CO)C(=O)C2C(C(=O)O)C3C=CC21O3 (stereo not given)	-0.535 and -0.297	-0.355 and 0.134	-1.11 and 0.0167	0.0296 and 1.03	0.0867 and -0.103	-0.955 and -0.123	0.0762 (inactive) and -0.264 (inactive)	0.248 and 0.652	-0.16 and -0.15	-0.363 (inactive) and 0.344 (inactive)
